Twelve compounds from PubChem BioAssay can be followed below.

Test [1] relates to XIP peptide (Xip251-270) binding. The test is described as follows: XIP fragment 251-270 binding compounds – biochemical, small-molecule microarray, fluorescence 635/667 nm, 0.1 µg/mL protein, primary screen (AID 1182). Conditions: fluorescent protein binding, 635 nm, higher = more signal, called active from +8 up or from −8 down.
Test [2] has as its system XIP peptide (Xip251-270). Put plainly: compounds binding XIP fragment 251-270 – biochemical, small-molecule microarray, fluorescence 635/667 nm, 0.5 µg/mL protein, primary screen (AID 1183). Conditions: fluorescence 635 nm, higher = more signal.
Test [3] in a line: blood-stage malaria parasite viability loss – strain 3D7, DAPI fluorescence, 100 nL, primary screen (AID 1184).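 Further: parasites grown inside human red blood cells in medium with human serum.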 To be noted: P. falciparum 3D7 growth, 3 d, higher = more signal.
The target of test [4] is Homeobox protein Hox-A13 (Mus musculus) (UniProt Q62424). The test is described as follows: disruptors of Hoxa13 oligonucleotide interaction – biochemical, fluorescence polarization, labeled oligonucleotide, primary screen (AID 1185). To be noted: Hoxa13:DNA binding, 15 min, higher = more signal, called active from +8 up or from −8 down.
Chain of Homeobox protein Hox-A13 (Mus musculus) (Q62424 whole entry, looked up): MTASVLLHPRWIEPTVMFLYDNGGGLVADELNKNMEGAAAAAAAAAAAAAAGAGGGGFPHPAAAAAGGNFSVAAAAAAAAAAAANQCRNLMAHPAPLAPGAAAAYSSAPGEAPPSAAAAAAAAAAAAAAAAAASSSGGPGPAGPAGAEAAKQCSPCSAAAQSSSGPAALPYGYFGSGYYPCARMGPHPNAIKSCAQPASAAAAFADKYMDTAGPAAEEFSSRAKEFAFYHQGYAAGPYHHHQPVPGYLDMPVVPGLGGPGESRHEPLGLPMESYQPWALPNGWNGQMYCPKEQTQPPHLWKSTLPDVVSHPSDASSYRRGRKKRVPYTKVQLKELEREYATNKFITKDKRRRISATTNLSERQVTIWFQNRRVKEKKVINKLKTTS
Test [5] can be described thus: blockers of DNA damage checkpoint Chk1 activation – imaging, HeLa, hydroxyurea, phospho-Chk1 antibody, percent positive cells, primary screen (AID 1186). To be noted: hydroxyurea-induced phospho-Chk1 immunofluorescence imaging, higher = more signal.
The nature of test [6]: blockers of DNA damage checkpoint Chk1 activation – imaging, HeLa, hydroxyurea, phospho-Chk1 nuclear intensity, primary screen (AID 1187). To be noted: hydroxyurea-induced phospho-Chk1 immunofluorescence imaging, higher = more signal.

Where “and” joins values, the source holds several entries; their conditions need not be identical. Equal entries are not always repeated. Calls of active or inactive are those of the source. Unless noted, how the calls were made is not given here.

For the compound `COC(=O)c1c2oc(c1C(=O)OC)C(=O)N[C@@H](Cc1ccccc1)Cn1cc(nn1)C1(CCCCC1)NC(=O)N[C@H](CO)CC2`, the composite z-score in test [1] was 0.398 (inactive) and -0.338 (inactive); in test [2] it was 0.762 and 0.215. Further, the z-score in test [3] is 0.53 and 1.25; in test [4], -4.76 (inactive) and -2.08 (inactive); in test [5] it was -0.496 (inactive) and 0.267 (inactive); in test [6] it was 0.184 (inactive) and 0.279 (inactive).

With `CCOC(=O)C[C@H]1[C@H](OC(=O)c2ccccc2-c2ccccc2)[C@@H](NC(=O)Cc2ccc(OC)cc2)c2cc(OCCCO)ccc2N1C(=O)Cc1ccc(OC)cc1`, the composite z-score was 0.645 (inactive) and -0.44 (inactive) in test [1]; 0.0988 and -0.0465 in test [2]. In addition, the z-score was -1.83 and -1.26 in test [3]; -0.622 (inactive) and -3.3 (inactive) in test [4]; -0.901 (inactive) and 0.898 (inactive) in test [5]; -0.496 (inactive) and 0.836 (inactive) in test [6].

As for `C=CCN(CCCCC)C(=O)C1N(CCOCCO)C(=O)C2C(C(=O)O)C3C=CC21O3` (configuration not stated), the composite z-score in test [1] is 0.901 (inactive) and -0.15 (inactive); in test [2], 0.571 and -1.58. The z-score is 0.234 and 0.841 in test [3]; -1.09 (inactive) and -0.752 (inactive) in test [4]; 0.0583 (inactive) and 0.485 (inactive) in test [5]; 0.233 (inactive) and -0.0615 (inactive) in test [6].

On to `C=CCN(C(=O)C1N(CCOCCO)C(=O)C2C(C(=O)O)C3C=CC21O3)C(C)(C)C` (configuration not stated), for which the composite z-score in test [1] is -0.348 (inactive) and -0.346 (inactive); in test [2], 0.102 and -0.294. For the same compound, the z-score is -0.283 and -0.145 in test [3]; -1.32 (inactive) and -0.575 (inactive) in test [4]; -0.262 (inactive) and -0.147 (inactive) in test [5]; -0.47 (inactive) and 0.312 (inactive) in test [6].

In the case of `C[N+](C)(C)CCCCNC(=O)[C@H]1C[C@H]2C(=O)N[C@@H](CCCC[N+](C)(C)C)C(=O)N2[C@H]1c1ccc(O)cc1`, the composite z-score in test [1] is 1.52 (inactive) and 1.25 (inactive); in test [2], 0.761 and 0.892. Moreover, the z-score in test [3] was 0.952 and -1.12; in test [4], -0.497 (inactive) and 1.22 (inactive); in test [5], 0.487 (inactive) and -0.868 (inactive); in test [6], 0.605 (inactive) and -0.687 (inactive).

On to `C=CC[C@@H](O)c1ccc(OCCO)cc1`, for which the composite z-score in test [1] is -0.0335 (inactive) and 0.172 (inactive); in test [2], 0.184 and -0.25. Besides, the z-score in test [3] was 0.667 and 0.717; in test [4], -0.948 (inactive) and -0.931 (inactive); in test [5] it was -0.442 (inactive) and -0.507 (inactive); in test [6], 0.186 (inactive) and -0.0561 (inactive).

On to `C[N+](C)(C)CCCCCCNC(=O)[C@@H]1C[C@@H]2C(=O)N[C@@H](CCCC[N+](C)(C)C)C(=O)N2[C@@H]1c1ccc(O)cc1`, for which the composite z-score in test [1] is 0.134 (inactive) and 0.316 (inactive); in test [2] it was 0.907 and 0.898. The z-score in test [3] is 0.202 and -0.0272; in test [4], -0.929 (inactive) and -2.3 (inactive); in test [5], 0.556 (inactive) and 0.31 (inactive); in test [6], 0.424 (inactive) and 0.327 (inactive).

As for `C=C[C@@H](C)[C@@H](O)c1ccc(OCCO)cc1`, the composite z-score was -0.704 (inactive) and -0.999 (inactive) in test [1]; -0.664 and 0.0227 in test [2]. The z-score in test [3] was -0.892 and 0.0904; in test [4] it was -0.592 (inactive) and -0.123 (inactive); in test [5] it was 1.19 (inactive) and -0.153 (inactive); in test [6], 1.48 (inactive) and 0.641 (inactive).

For `C=CCN(C(=O)C(c1cccs1)N(C(=O)/C=C\C(=O)O)c1c(Cl)cccc1CO)C(C)(C)C` (configuration not stated), the composite z-score in test [1] is -0.0516 (inactive) and 0.0403 (inactive); in test [2], 0.689 and -1.16. Besides, the z-score was 1.83 and 1.67 in test [3]; 0.131 (inactive) and -0.43 (inactive) in test [4]; 0.221 (inactive) and 0.501 (inactive) in test [5]; 0.711 (inactive) and 0.634 (inactive) in test [6].

Regarding `CC(CO)N1C(=O)[C@@H]2C3C(=O)OCCC=C[C@H]3OC23C=CCN(C(C)(C)C)C(=O)[C@@H]13` (some centres not stated), the composite z-score in test [1] is -0.516 (inactive) and 0.463 (inactive); in test [2], -0.947 and -0.179. The z-score in test [3] is 0.35 and 0.567; in test [4], -5.55 (inactive) and -5.92 (inactive); in test [5], 0.545 (inactive) and -0.0027 (inactive); in test [6], -0.0537 (inactive) and -0.28 (inactive).

For `C=C[C@@H](C)[C@@H](O)c1ccc(O)c2ccccc12`, the composite z-score in test [1] is 0.238 (inactive) and 0.467 (inactive); in test [2], -0.54 and -0.684. Further, the z-score in test [3] was 1.31 and -0.772; in test [4], -3.43 (inactive) and -4.33 (inactive); in test [5] it was 0.789 (inactive) and 0.536 (inactive); in test [6], 1.17 (inactive) and 0.193 (inactive).

`C=CCN(C(=O)C(c1cccs1)N(CCOCCO)C(=O)/C=C\C(=O)O)c1ccc(OC)cc1` (configuration not stated): the composite z-score in test [1] was -0.0498 (inactive) and -0.363 (inactive); in test [2] it was -0.371 and -1.72. The z-score in test [3] is -0.305 and 0.0058; in test [4] it was 1.69 (inactive) and 0.807 (inactive); in test [5], -1.69 (inactive) and -0.75 (inactive); in test [6], -0.197 (inactive) and -0.573 (inactive).
